Source: PubChem BioAssay
Mtb BioA inh – M. tuberculosis BioA enzyme inhibitors, primary screen, biochemical, plate reader, single point, HTS; actives 0.096% (n = 360,000); inhibition, % at 9.99 µM; AID 602481, 2012; 7,8-diaminopelargonic acid synthase BioA (Mycobacterium tuberculosis); purified M. tuberculosis BioA enzyme; in the data active = inhibition above about 40%
PrP UTR inh – inhibition of PrP 5' UTR reporter expression; cell-based PrP 5' UTR mRNA reporter, plate reader; inhibition, % (test concentration not listed); actives 0.35% (n = 340,000); in the data active = inhibition above about 52%; note: 0 = median of the neutral control wells
PfHsp40 rescue – rescue of yeast from PfHsp40 toxicity, primary screen, S. cerevisiae, ATP luminescence. S. cerevisiae expressing PfHsp40, growth rescue. growth rescue, % at 12.5 µM. actives 0.68% (n = 340,000); in the data active = growth rescue above about 28%, passing the limit was not always enough;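 note: yeast W303a lacking pdr1 and pdr3 grown in galactose medium; growth measured after three days at 30 °C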
Y pestis TopoI – Yersinia pestis topoisomerase I inhibitors, primary screen, biochemical, cleavage product accumulation, plate reader, single point; actives 0.064% (n = 360,000); Y. pestis Topo-I cleavage product accumulation; activity, % at 10 µM; AID 504884, 2011; in the data active = activity above about 50%, passing the limit was not always enough
TcdB GH inh – TcdB glycohydrolase inhibitors, primary screen, biochemical, single point, plate reader. Toxin B (Clostridioides difficile), P18177. TcdB glycohydrolase enzymatic assay. inhibition, % at 9.99 µM. actives 0.24% (n = 350,000). AID 652162, 2013; in the data active = inhibition above about 10%
FadD28 FP inh – inhibitors of FadD28 bisubstrate probe binding, primary screen, biochemical, fluorescence polarization, single point; AID 588549, 2011; inhibition, % at 12.5 µM; actives 0.22% (n = 360,000); in the data active = inhibition above about 8.5%, passing the limit was not always enough
Active calls of the source: *; ? = inconclusive; nt = not tested or not shown. Sampled rows, rich in hits. Any-hit rate of the full collection: about 1.2%.

SMILES | Mtb BioA inh | PrP UTR inh | PfHsp40 rescue | Y pestis TopoI | TcdB GH inh | FadD28 FP inh
C[C@@H]1CN([C@@H](C)CO)C(=O)c2cccc(NC(=O)c3cnccn3)c2O[C@@H]1CN(C)S(=O)(=O)c1cn(C)cn1 | -3.0 | nt | nt | nt | -0.2 | nt
O=C(N/N=C/c1sc(N2CCOCC2)nc1-c1ccccc1)c1ccccc1O | 0.7 | -8.7 | 238.4* | -6.1 | nt | 1.7
COc1ccc(/C=C(/C#N)C(=O)Nc2ccc(O)cc2)cc1C(=O)O | nt | -14.6 | 0.4 | -5.2 | 18.0* | -1.8
O=C(NCCCN1CCOCC1)c1ccc2ccccc2c1 | nt | -17.1 | -1.6 | -9.8 | 1.1 | -2.7
S=C(NCc1ccco1)Nc1ccc(Cl)cc1 | -0.7 | -17.1 | 0.4 | -4.2 | 1.3 | -0.7
Cc1ccc(C(=O)N/C(=C\c2ccc3c(c2)OCO3)C(=O)N2CCOCC2)cc1 | 11.8 | -27.3 | -0.2 | 8.6 | 1.0 | -2.2
COc1cccc(C(=O)COC(=O)c2ccc(NC(=O)c3ccccc3)cc2)c1 | -1.4 | -10.6 | -1.0 | 4.6 | 22.0* | -3.0
O=C(Nc1ccccc1)c1cccc(C(F)(F)F)c1 | nt | -11.8 | -0.3 | -3.4 | nt | 0.2
Clc1ccc(CCNc2nc3ccccc3s2)cc1 | -1.0 | -22.3 | 217.4* | 2.3 | nt | -5.0
Cc1cccc(OCC(O)Cn2ccnc2C)c1 (stereo not given) | -0.2 | 7.4 | -1.2 | 65.9* | -7.0 | -1.0
COc1ccc(/C=N/Nc2cc(C)nc(-n3nc(C)cc3C)n2)c(OC)c1 | nt | 7.8 | 178.0* | 16.5 | 1.8 | 0.8
Cc1nn(C)cc1NC(=O)C[C@@H]1CC[C@@H]2[C@@H](COc3ccc(NC(=O)C(C)C)cc3C(=O)N2C)O1 | -6.2 | nt | nt | nt | nt | nt
CC(C)CCNC(=S)Nc1ccc([N+](=O)[O-])cc1 | 5.1 | -25.5 | 127.6* | -3.4 | nt | -2.5
COCC(=O)Oc1c(S(=O)(=O)c2ccc(C)cc2)c(C)nn1-c1ccccc1 | -1.0 | -3.2 | 157.3* | -0.6 | nt | -0.7
Cc1ccc(C(=O)Nc2ccc(O)cc2C(=O)O)cc1C | -0.5 | -3.8 | -1.4 | -1.0 | 19.8* | 0.3
COc1ccc(CNc2ncnc3sccc23)cc1 | 29.9 | 0.1 | 865.3* | 5.0 | 0.9 | -3.6
O=C(c1ccc([N+](=O)[O-])cc1)N1CCN(c2cccc3[nH]ccc23)CC1 | nt | -56.6 | 1.5 | -17.3 | 10.0* | -2.0
COc1cc(OC)c(C#N)c(S(=O)(=O)Cc2ccccc2)c1 | 0.2 | -10.2 | 64.1* | -0.8 | nt | -2.5
CN1c2ccc(-c3cccc(F)c3)cc2[C@@H]2[C@@H](CCN2S(=O)(=O)c2cccc(F)c2)[C@H]1CO | 0.2 | nt | nt | nt | 0.2 | nt
COC(=O)NCC(C)OC(=O)Nc1cccc(Cl)c1 (stereo not given) | 1.1 | -18.1 | -0.2 | -0.5 | nt | -6.9
Cc1ccc(NC(=S)Nc2cccc3cnccc23)cc1 | 2.1 | -27.0 | -2.1 | -1.8 | -0.1 | -3.7
CN(C)C(=O)[C@@H]1[C@@H](CO)[C@@H]2Cn3c(ccc(C4=CCCCC4)c3=O)[C@@H]2N1Cc1ccc2c(c1)OCO2 | 0.7 | nt | nt | nt | -1.5 | nt
COc1ccc(C(=O)N/N=C(\C)c2ccccn2)cc1OC | -1.8 | 26.9 | -1.8 | -1.3 | 2.6 | -4.1
Cc1cc(C)c(NS(=O)(=O)c2cccc3cccnc23)c(C)c1 | 0.4 | 6.6 | 0.3 | -12.7 | 13.9* | 0.6
COc1ccc(C2(CNC(=O)c3ccc(OC)c([N+](=O)[O-])c3)CCCCC2)cc1OC | 7.8 | -5.6 | 2.6 | -2.1 | 12.0* | ?
Cc1cc(C)c2c(N)c(C(=O)c3ccccc3)oc2n1 | 2.0 | -18.8 | 2.5 | -4.3 | nt | 0.4
COC(=O)C[C@H]1C[C@H]2c3cc(NC(=O)CN(C)C)ccc3O[C@H]2[C@@H](CO)O1 | -0.8 | nt | nt | nt | -8.9 | nt
CCOC(=O)N1CCN(C(=O)c2ccc3c(=O)n(Cc4ccccc4OC)c(=S)[nH]c3c2)CC1 | -0.1 | -2.7 | 28.7* | 2.1 | nt | -0.7
Cc1ccc(C(C)NC(=S)NCc2ccc(F)cc2)c(C)c1 (stereo not given) | 1.1 | 2.0 | 117.4* | 4.5 | 1.7 | -1.1
O=C(Nc1ccc(OCC(=O)N2CCOCC2)cc1)Nc1cccc(Cl)c1 | nt | -22.5 | -0.6 | -9.3 | -0.1 | -2.7
